Source: PubChem (National Center for Advancing Translational Sciences (NCATS))
Giardia FBPA inh: Giardia lamblia aldolase inhibition; purified Giardia FBPA; Potency, µM (top dose mostly 59.6 µM), hits mostly inhibitors; hit rate 0.71% among 290,000; AID 2451; A8B2U2; further: nearly all actives have a fitted effect of over 55% in size
Target sequence (A8B2U2 whole entry, looked up): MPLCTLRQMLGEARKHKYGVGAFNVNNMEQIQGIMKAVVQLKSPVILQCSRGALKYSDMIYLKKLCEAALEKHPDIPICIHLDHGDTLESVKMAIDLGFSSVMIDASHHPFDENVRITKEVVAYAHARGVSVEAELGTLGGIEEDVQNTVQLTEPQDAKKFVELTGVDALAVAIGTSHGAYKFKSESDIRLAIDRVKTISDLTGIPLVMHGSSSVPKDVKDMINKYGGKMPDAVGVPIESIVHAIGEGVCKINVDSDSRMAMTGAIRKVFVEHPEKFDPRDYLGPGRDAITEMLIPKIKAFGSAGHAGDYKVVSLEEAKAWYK
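Giardia FBPA (40 nM reagent) was preincubated 10 min at RT with compound (up to 57.5 uM final), then substrate plus GAPDH/TPI/NAD/arsenate coupling system with diaphorase/resazurin was added; resorufin fluorescence (525/598 nm) was read after 20 min.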
Cycloheximide cs: counter-screen for Shiga toxin inhibitors: cycloheximide protein synthesis inhibition. cell reporter, cycloheximide protein synthesis inhibition counterscreen. max response, %. hit rate 12% among 300,000; in the data active means max response mostly above about 13%, no sharp cut-off; inactive means mostly below about 14%; further: read at 38.3 µM for the half of the compounds with a filed dose
Shiga inhibitor: inhibitors of Shiga toxin in Vero cells | Vero cells, Shiga toxin protein synthesis inhibition reporter | AID 2315 | hit rate 9.2% among 290,000 | inhibition, % at 38.7 µM; in the data active means inhibition mostly above about 28%, no sharp cut-off; inactive means mostly below about 43%
Pf growth 96h: P. falciparum growth inhibition at 96 hour, primary screen for plastid delayed-death inhibitors; P. falciparum luciferase reporter growth, 96 h; Potency, µM (titrated, usually from 28.7 µM), usual class: inhibitors; hit rate 6.9% among 320,000; AID 504834
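Readout is luminescence from an integrated firefly luciferase in P. falciparum. Red cells, 2% hematocrit and 0.05% parasitemia final, were cultured with compound through two parasite generations (96 hours) at 37 C, 5% CO2.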
Pf growth 48h: inhibits P. falciparum growth in the first generation, 48 h; P. falciparum luciferase growth in erythrocytes, 48 h; Potency, µM (titrated, usually from 28.7 µM), actives largely listed as inhibitors; hit rate 5.9% among 310,000
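Read-out is firefly luciferase luminescence from an integrated reporter in P. falciparum, so falling signal marks reduced parasite growth. Infected erythrocytes were at 2% hematocrit and 0.1% parasitemia (final) in Albumax-supplemented RPMI 1640.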
NS1 function inh: influenza NS1 inhibition; Potency, µM (doses to about 46.1 µM); hit rate 0.4% among 270,000; AID 2326; calls by dose curve; further: actives are rising curves; nearly all actives have a fitted effect of over 50% in size
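Growth recovery, yeast-based: influenza A NS1 expressed in S. cerevisiae causes slow growth, and suppressors are detected by OD600. The parent strain without NS1 is used as positive control.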
A number is an active result; [ ] = another dose, or the depositor's remark. This is a sample that favours compounds with a hit; in the whole collection about 21% have one here. Unless noted, the call rests on the fitted dose curve; in most records, active means well fitted curve in the direction sought with a large enough effect; inconclusive means small, poorly fitted or top-dose-only effect, or another doubt; inactive means no such curve, though single readings can be large; an effect the other way counts as inactive or inconclusive.

For COC(=O)C1=NNC2C(=O)N(C3CCCCC3)C(=O)C12 (configuration not stated) the results were Giardia FBPA inh inactive, Cycloheximide cs inactive, Shiga inhibitor inactive, Pf growth 96h 3.3µM, Pf growth 48h inactive and NS1 function inh inactive.
`O=C(Nc1ccc(Cl)cc1Cl)c1ccc2c(=O)n3c(nc2c1)CCC3` gave Pf growth 96h inactive and Pf growth 48h inactive.
`Cc1ccccc1NC(=O)c1c(C)nc(SCC(=O)OCc2ccccc2)c(C#N)c1-c1ccc(F)cc1` gave Giardia FBPA inh inactive, Cycloheximide cs inactive, Shiga inhibitor inactive, Pf growth 96h inconclusive, Pf growth 48h 13.1µM and NS1 function inh inactive.
`O=C(O)[C@H]1NCCC[C@H]1C(=O)O` gave Giardia FBPA inh inactive and NS1 function inh inactive.
For COc1cccc(C(=O)/C=C/Nc2cc(C)ccc2O)c1 the results were Giardia FBPA inh inactive, Cycloheximide cs 51, Shiga inhibitor 88, Pf growth 96h inactive, Pf growth 48h inconclusive and NS1 function inh inactive.
For COc1ccc(C)cc1N(CC(=O)Nc1ccc2c(c1)OCCO2)S(C)(=O)=O the results were Giardia FBPA inh inactive, Cycloheximide cs inactive, Shiga inhibitor inactive, Pf growth 96h inactive, Pf growth 48h inactive and NS1 function inh inactive.
CN(C)S(=O)(=O)c1ccc(NC(=O)c2ccc(Br)o2)cc1 was read as Giardia FBPA inh inactive, Cycloheximide cs inactive, Shiga inhibitor inactive, Pf growth 96h inactive and NS1 function inh inactive.
For COc1ccccc1CNC(=O)c1ccccc1OC the results were Giardia FBPA inh inactive, Cycloheximide cs inactive, Shiga inhibitor inactive, Pf growth 96h inconclusive and NS1 function inh inactive.
COc1ccc(/C=C/C2=CC(C)(C)NC(=S)N2)cc1 was read as Giardia FBPA inh inactive, Cycloheximide cs inactive, Shiga inhibitor inactive, Pf growth 96h 9.28µM and Pf growth 48h inconclusive.
Screening COc1ccc(-c2nc3cnc(N4CCOCC4)nc3n(Cc3cccc(OC)c3)c2=O)cc1 returned Giardia FBPA inh inactive.
`CC(C)CCn1c(=O)c2ccccc2n2c(CCl)nnc12` gave Giardia FBPA inh inactive, Cycloheximide cs inactive, Shiga inhibitor inactive, Pf growth 96h inconclusive, Pf growth 48h inconclusive and NS1 function inh inactive.
COc1ccc(N(C(=O)c2snc(C(N)=O)c2N)C(C(=O)NCC2CCCO2)c2ccc3ncccc3c2)cc1OC (configuration not stated) was read as Giardia FBPA inh inactive, Cycloheximide cs inactive, Shiga inhibitor inactive, Pf growth 96h inactive, Pf growth 48h inconclusive and NS1 function inh inactive.
COc1ccccc1/C=C1\SC(=S)N(CCC(=O)N2CCN(C)CC2)C1=O was read as Giardia FBPA inh inactive, Cycloheximide cs inactive, Shiga inhibitor inactive, Pf growth 96h inactive, Pf growth 48h 11.7µM and NS1 function inh inactive.
COc1cc(OC)cc(C(=O)NC(=S)N2CCCCCC2)c1 was read as Giardia FBPA inh inactive, Cycloheximide cs inactive, Shiga inhibitor inactive, Pf growth 96h inactive, Pf growth 48h inconclusive and NS1 function inh inactive.
Screening CC1CCC(NC(=O)c2ccc(NC3=NC4CS(=O)(=O)CC4S3)cc2)CC1 (configuration not stated) returned Cycloheximide cs inactive, Shiga inhibitor inactive, Pf growth 96h inactive, Pf growth 48h inactive and NS1 function inh inactive.
For COc1ccc(NC(=O)CN(C)C(=O)c2ccccc2CCc2ccccc2)cc1 the results were Pf growth 96h inactive and Pf growth 48h inconclusive.
Screening O=C(CSc1nc2ccccc2c(=O)n1-c1ccc(F)cc1)Nc1ccc2c(c1)CCC2 returned Giardia FBPA inh inactive, Cycloheximide cs inactive, Shiga inhibitor inactive, Pf growth 96h 9.3µM, Pf growth 48h 9.3µM and NS1 function inh inconclusive.
For Cc1sc2ncnc(Sc3ccccc3C(=O)Nc3ccccc3Cl)c2c1C the results were Giardia FBPA inh inactive, Cycloheximide cs inactive, Shiga inhibitor inactive, Pf growth 96h inconclusive, Pf growth 48h 11.7µM and NS1 function inh inactive.
CCc1nnc(NC(=O)CSc2nccn2-c2ccccc2)s1 was read as Giardia FBPA inh inactive, Cycloheximide cs inactive, Shiga inhibitor inactive, Pf growth 48h inactive and NS1 function inh inactive.
`COc1cccc(C(C)NC(=O)Cc2cccs2)c1` (configuration not stated) gave Giardia FBPA inh inactive, Cycloheximide cs inactive, Shiga inhibitor inactive, Pf growth 96h inconclusive, Pf growth 48h inactive and NS1 function inh inactive.
For Cc1ccc(O)c(C(=O)c2cc(C(=O)NCc3ccccc3)c(=O)n(Cc3ccccc3)c2)c1 the results were Giardia FBPA inh inactive, Cycloheximide cs inactive, Shiga inhibitor inactive, Pf growth 96h inconclusive, Pf growth 48h 3.7µM and NS1 function inh inactive.
Cc1ccc2c(c1)c1c(n2CC(O)Cn2c(C)nc3ccccc32)C(=O)CCC1 (configuration not stated) was read as Giardia FBPA inh inactive, Cycloheximide cs inactive, Shiga inhibitor inactive, Pf growth 96h inactive, Pf growth 48h 15µM and NS1 function inh inactive.
For CCOc1ccc(/C=N/Nc2ccccc2)cc1 the results were Giardia FBPA inh inactive, Cycloheximide cs 27.5, Shiga inhibitor 46.8, Pf growth 96h inactive, Pf growth 48h inactive[0.00184 µM] and NS1 function inh inactive.
`O=C(Cn1ncc2c(=O)oc3ccccc3c21)N1CCC(N2CCCCC2)CC1` gave Giardia FBPA inh inactive, Cycloheximide cs inactive, Shiga inhibitor inactive, Pf growth 96h 11.7µM, Pf growth 48h inactive and NS1 function inh inactive.
`CCNC(=O)N1c2ccc(OCC)cc2C(C)=CC1(C)C` gave Giardia FBPA inh inactive, Cycloheximide cs inactive, Shiga inhibitor inactive, Pf growth 48h inactive and NS1 function inh inactive.
COc1ccccc1N1CCN(C(=O)CNC(=O)c2ccc(Cl)cc2Cl)CC1 was read as Giardia FBPA inh inactive, Cycloheximide cs inactive, Shiga inhibitor inactive, Pf growth 96h inactive, Pf growth 48h inactive and NS1 function inh inactive.
`COc1ccc(S(=O)(=O)N2CCCCCC2)cc1NC(=O)CN(C)Cc1ccc2c(c1)OCO2` gave Pf growth 96h inconclusive and Pf growth 48h 12µM.
COc1ccccc1/C=C/CN1CCC(n2nccc2NC(=O)CCc2ccccc2)CC1 was read as Giardia FBPA inh inactive, Cycloheximide cs inactive, Shiga inhibitor inactive, Pf growth 96h inconclusive, Pf growth 48h inconclusive and NS1 function inh inactive.
`Cc1ccc(Nc2nc(Cl)nc(NC3CCCCC3)n2)cc1` gave Giardia FBPA inh inactive, Cycloheximide cs 25, Shiga inhibitor 62, Pf growth 96h inactive, Pf growth 48h inactive and NS1 function inh inactive.
`CCC1C(=O)NCCN1C(=O)c1ccc2nc(Cc3cccc(Cl)c3)oc2c1` (configuration not stated) gave Giardia FBPA inh inactive, Cycloheximide cs inactive, Shiga inhibitor inactive, Pf growth 96h inconclusive, Pf growth 48h inactive and NS1 function inh inactive.
For O=C(Nc1ccc(Nc2ccccc2)cc1)c1ccc(Br)o1 the results were Giardia FBPA inh inactive, Cycloheximide cs 27, Shiga inhibitor 61, Pf growth 96h inactive, Pf growth 48h inactive and NS1 function inh inactive.
COc1cccc(NC(=O)c2cccs2)c1 was read as Giardia FBPA inh inactive, Cycloheximide cs 54.0, Shiga inhibitor 134.8, Pf growth 96h inconclusive, Pf growth 48h inactive and NS1 function inh inactive.
`CCc1ccc(NC(=O)CSc2n[nH]c(C)c2[N+](=O)[O-])cc1` gave Giardia FBPA inh inactive, Cycloheximide cs inactive, Shiga inhibitor inactive, Pf growth 96h inactive, Pf growth 48h inactive and NS1 function inh inactive.
